Here are results for five compounds from PubChem BioAssay.

The nature of test [1]: small molecules captured by biotinylated probe aFSTL3 – biochemical, small-molecule microarray, fluorescence 635/667, stem cell growth factor project, primary screen (AID 1064).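 Further: measures binding of the biotinylated anti-FSTL3 antibody to printed compounds.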 The following applies: higher = more signal.
Test [2] is described as follows: binders from COS7 lysate, DM2A8 probe, primary screen, torsin A project, cell lysate, small-molecule microarray, fluorescence 635/667 (AID 1065). The conditions noted are these: higher = more signal, COS7 lysate expressing mutant human TOR1A.
The nature of test [3]: small molecules captured by biotinylated probe aFGF2 – biochemical, small-molecule microarray, fluorescence 635/667, stem cell growth factor project, primary screen (AID 1067).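 Further: measures binding of biotinylated aFGF2 protein to printed compounds on slides; z-score merges feature fluorescence and signal-to-noise across triplicate slides.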 The following applies: higher = more signal.
The nature of test [4]: small molecules captured by biotinylated probe aFGF10 – biochemical, small-molecule microarray, fluorescence 635/667, stem cell growth factor project, primary screen (AID 1071).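 Further: score merges 667 nm spot intensity and signal to noise from triplicate slides.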 The conditions noted are these: higher = more signal.
For test [5], the target named is Neurogenic locus notch homolog protein 2 (Homo sapiens) (UniProt Q04721). The test can be described thus: small molecules binding Notch2 protein – biochemical, small-molecule microarray, 635 nm fluorescence, stem cell growth factors, primary screen (AID 1073). The conditions noted are these: higher = more signal.
For test [6], the target named is Pro-neuregulin-1, membrane-bound isoform (Homo sapiens) (UniProt Q02297). The test can be described thus: small molecules binding neuregulin-1 protein – biochemical, small-molecule microarray, fluorescence 635/667, psychiatric disease protein project, primary screen (AID 1075).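 Further: score combines 667 nm spot fluorescence with signal to noise.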 The conditions noted are these: NRG1 binding, 635 nm fluorescence, higher = more signal.

Test [7] deals with Neuregulin-1 EGF-like domain. Kind of test: small molecules binding NRG1 EGF domain – biochemical, small-molecule microarray, 635 nm fluorescence, primary screen (AID 1081).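 Further: binding of the protein to compounds printed on small-molecule microarray slides.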 The following applies: higher = more signal.
Test [8] can be described thus: FRG1 expression reporter modulators in myotubes – cell-based, C2C12 myotubes, firefly/Renilla luciferase, luminescence, FRG1 inhibition for FSHD, primary screen (AID 1084). The conditions noted are these: FRG1 promoter luciferase, higher = more signal, called active from +8 up or from −8 down.
A short description of test [9]: small molecules captured by biotinylated probe aFST – biochemical, small-molecule microarray, fluorescence 635/667, stem cell growth factor project, primary screen (AID 1086).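 Further: score merges 667 nm fluorescence with signal-to-noise of each printed compound spot.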 The conditions noted are these: higher = more signal.
A short description of test [10]: binders of probe aHhip on microarray, primary screen, stem cell growth factor project, biochemical, small-molecule microarray, fluorescence 635/667 (AID 1087).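 Further: score merges spot fluorescence at 667nm with spot signal to noise ratio.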 The conditions noted are these: higher = more signal.
Test [11] deals with PRMT1 (protein arginine N-methyltransferase 1). Kind of test: small molecules binding arginine methyltransferase PRMT1 – biochemical, small-molecule microarray, 635 nm fluorescence, primary screen (AID 1088).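 Further: binding of Prmt1 protein to compounds spotted on small-molecule microarray slides.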 The following applies: higher = more signal.
Test [12] in a line: growth effects on S. cerevisiae YJM789 – YJM789 clinical isolate, OD600, 24 h, basal, primary screen (AID 1089).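 Further: growth of clinical yeast isolate S. cerevisiae YJM 789 seeded 1000 cells per well; test concentration not given here.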 The following applies: higher = more signal, called active from +8 up or from −8 down.
Test [13] can be described thus: S. pombe growth modifiers, basal conditions – strain 972, OD600, 24 h, no modulator, primary screen (AID 1090).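 Further: basal condition with compound alone and no growth modifier present; test concentration not given here.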 The following applies: S. pombe 972 growth, higher = more signal, called active from +8 up or from −8 down.
Test [14] can be described thus: budding yeast growth modifiers under rapamycin – strain BY4716, OD600, 96 h, primary screen (AID 1091). Further: test concentration not given here. The conditions noted are these: S. cerevisiae BY4716 + rapamycin, higher = more signal, called active from +8 up or from −8 down.
The target of test [15] is Torsin-1A-interacting protein 2 (Homo sapiens) (UniProt Q8NFQ8). Kind of test: small molecules binding lysate-expressed LULL1 – cell lysate, human LULL1 lysate, 635/667 nm fluorescence, primary screen (AID 1092).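 Further: score merges per-feature 667 nm fluorescence with signal-to-noise.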 The following applies: small-molecule microarray, hLULL1 lysate binding, 635 nm fluorescence; higher = more signal.
Test [16] is described as follows: optical density change of DRC41 E. coli – strain DRC41, OD650, 24 h, E. coli filamentation project, primary screen (AID 1093).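 Further: MC1000 strain lacking acrAB efflux and sulA so SOS filamentation is blocked; test concentration not given here.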 The conditions noted are these: E. coli DRC41 growth, higher = more signal, called active from +8 up or from −8 down.
Test [17] is described as follows: probe aLefty2 binding to arrayed compounds – biochemical, biotinylated probe, 635/667 nm fluorescence, primary screen (AID 1094).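 Further: score merges spot fluorescence near 667 nm with spot signal-to-noise ratio.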 The conditions noted are these: small-molecule microarray, higher = more signal.
The test system of test [18] is Noggin (protein binding on small-molecule microarray). The test can be described thus: small molecules binding Noggin protein – biochemical, 635/667 nm fluorescence, primary screen (AID 1095).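 Further: score merges 667 nm feature fluorescence with signal to noise over triplicate slides.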 The conditions noted are these: 635 nm fluorescence, higher = more signal.
In test [19] the target is Neurogenic locus notch homolog protein 3 (Homo sapiens) (UniProt Q9UM47). The test can be described thus: small molecules binding NOTCH3 protein – biochemical, 635/667 nm fluorescence, primary screen (AID 1096). The conditions noted are these: small-molecule microarray, 635 nm fluorescence, higher = more signal.
Test [20] can be described thus: probe aEGFR binding to arrayed compounds – biochemical, biotinylated probe, 635/667 nm fluorescence, primary screen (AID 1097).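 Further: probe is a biotinylated anti-EGFR antibody binding compounds printed on slides; score combines fluorescence near 667 nm and signal to noise of each spot.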 The conditions noted are these: small-molecule microarray, higher = more signal.

Active and inactive are the calls of the source.

Chain of Neurogenic locus notch homolog protein 2 (Homo sapiens) (Q04721 whole entry, looked up, canonical isoform): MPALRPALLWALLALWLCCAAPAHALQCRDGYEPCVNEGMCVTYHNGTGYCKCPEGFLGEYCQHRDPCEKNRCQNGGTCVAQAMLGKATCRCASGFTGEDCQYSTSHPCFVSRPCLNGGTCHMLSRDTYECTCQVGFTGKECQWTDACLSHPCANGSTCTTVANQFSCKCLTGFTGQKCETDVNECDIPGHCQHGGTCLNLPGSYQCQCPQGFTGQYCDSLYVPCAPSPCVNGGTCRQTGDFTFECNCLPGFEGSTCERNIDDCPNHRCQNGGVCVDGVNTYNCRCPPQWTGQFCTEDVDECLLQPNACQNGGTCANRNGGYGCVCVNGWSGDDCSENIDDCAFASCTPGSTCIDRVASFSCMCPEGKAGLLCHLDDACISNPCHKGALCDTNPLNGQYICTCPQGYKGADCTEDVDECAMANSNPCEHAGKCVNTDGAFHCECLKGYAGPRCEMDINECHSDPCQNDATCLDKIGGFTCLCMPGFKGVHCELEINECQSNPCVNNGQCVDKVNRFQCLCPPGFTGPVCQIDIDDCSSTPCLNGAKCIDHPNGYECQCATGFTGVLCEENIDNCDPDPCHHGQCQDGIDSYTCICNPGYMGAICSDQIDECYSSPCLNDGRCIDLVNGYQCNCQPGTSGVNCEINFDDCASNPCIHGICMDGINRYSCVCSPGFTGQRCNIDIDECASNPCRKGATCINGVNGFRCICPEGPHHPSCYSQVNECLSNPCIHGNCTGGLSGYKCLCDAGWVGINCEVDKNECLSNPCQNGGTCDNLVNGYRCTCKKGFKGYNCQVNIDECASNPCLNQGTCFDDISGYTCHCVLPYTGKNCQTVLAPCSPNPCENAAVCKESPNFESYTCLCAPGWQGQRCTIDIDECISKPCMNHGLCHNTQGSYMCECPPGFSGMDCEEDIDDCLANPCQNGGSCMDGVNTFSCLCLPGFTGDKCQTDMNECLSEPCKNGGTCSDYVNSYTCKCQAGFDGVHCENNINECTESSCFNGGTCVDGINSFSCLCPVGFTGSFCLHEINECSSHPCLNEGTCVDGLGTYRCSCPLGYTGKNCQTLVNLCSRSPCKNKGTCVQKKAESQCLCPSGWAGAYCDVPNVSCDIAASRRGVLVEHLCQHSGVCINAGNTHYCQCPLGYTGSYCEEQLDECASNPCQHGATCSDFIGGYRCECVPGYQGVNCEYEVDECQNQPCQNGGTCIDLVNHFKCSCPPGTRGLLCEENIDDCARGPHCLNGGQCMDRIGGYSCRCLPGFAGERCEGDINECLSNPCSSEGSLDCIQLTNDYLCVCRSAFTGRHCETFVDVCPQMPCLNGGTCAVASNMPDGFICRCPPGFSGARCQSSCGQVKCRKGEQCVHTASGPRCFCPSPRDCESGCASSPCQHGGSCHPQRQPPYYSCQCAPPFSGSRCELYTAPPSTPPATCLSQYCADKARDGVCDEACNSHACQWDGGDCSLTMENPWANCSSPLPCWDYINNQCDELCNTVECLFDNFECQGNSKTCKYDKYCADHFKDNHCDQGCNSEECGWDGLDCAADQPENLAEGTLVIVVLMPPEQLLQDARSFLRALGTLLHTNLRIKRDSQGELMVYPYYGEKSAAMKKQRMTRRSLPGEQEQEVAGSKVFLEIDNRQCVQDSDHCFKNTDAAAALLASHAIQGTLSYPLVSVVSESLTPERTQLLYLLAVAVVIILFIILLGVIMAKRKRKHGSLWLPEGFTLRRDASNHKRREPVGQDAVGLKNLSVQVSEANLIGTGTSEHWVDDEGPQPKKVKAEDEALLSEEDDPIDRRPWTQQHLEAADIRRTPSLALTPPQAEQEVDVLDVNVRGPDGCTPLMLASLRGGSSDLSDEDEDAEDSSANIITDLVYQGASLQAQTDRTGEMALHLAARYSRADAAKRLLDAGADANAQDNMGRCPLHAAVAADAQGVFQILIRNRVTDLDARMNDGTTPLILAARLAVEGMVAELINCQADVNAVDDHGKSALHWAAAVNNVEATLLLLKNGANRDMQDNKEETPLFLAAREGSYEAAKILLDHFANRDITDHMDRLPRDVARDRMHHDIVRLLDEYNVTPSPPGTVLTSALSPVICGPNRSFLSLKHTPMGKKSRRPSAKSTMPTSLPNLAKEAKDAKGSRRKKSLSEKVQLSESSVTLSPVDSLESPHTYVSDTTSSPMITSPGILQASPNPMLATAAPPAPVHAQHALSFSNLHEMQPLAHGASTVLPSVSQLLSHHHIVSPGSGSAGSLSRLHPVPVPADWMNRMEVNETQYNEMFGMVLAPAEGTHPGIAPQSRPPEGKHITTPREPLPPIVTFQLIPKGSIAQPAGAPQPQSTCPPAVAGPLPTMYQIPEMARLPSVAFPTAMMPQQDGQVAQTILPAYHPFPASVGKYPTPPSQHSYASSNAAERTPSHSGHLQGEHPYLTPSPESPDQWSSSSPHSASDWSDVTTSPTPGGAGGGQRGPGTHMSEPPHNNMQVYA
Chain of Pro-neuregulin-1, membrane-bound isoform (Homo sapiens) (Q02297 whole entry, looked up, canonical isoform): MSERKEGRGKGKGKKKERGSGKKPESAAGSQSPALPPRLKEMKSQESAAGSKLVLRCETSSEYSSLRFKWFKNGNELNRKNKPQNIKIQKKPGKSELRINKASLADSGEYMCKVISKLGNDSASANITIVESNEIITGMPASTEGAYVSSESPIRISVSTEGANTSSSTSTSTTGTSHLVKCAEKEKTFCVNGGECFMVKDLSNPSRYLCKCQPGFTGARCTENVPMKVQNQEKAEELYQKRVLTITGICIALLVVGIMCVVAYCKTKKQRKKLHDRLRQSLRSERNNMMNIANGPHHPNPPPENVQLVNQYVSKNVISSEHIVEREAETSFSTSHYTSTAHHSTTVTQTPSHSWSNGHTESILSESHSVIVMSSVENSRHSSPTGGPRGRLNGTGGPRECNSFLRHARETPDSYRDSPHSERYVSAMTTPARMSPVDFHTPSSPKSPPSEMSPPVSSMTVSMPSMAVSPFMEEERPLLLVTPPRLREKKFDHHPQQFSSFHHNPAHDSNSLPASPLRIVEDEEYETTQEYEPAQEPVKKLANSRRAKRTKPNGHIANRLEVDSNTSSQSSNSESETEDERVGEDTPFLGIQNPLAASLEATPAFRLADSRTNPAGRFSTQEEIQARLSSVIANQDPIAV
Chain of Torsin-1A-interacting protein 2 (Homo sapiens) (Q8NFQ8 whole entry, looked up): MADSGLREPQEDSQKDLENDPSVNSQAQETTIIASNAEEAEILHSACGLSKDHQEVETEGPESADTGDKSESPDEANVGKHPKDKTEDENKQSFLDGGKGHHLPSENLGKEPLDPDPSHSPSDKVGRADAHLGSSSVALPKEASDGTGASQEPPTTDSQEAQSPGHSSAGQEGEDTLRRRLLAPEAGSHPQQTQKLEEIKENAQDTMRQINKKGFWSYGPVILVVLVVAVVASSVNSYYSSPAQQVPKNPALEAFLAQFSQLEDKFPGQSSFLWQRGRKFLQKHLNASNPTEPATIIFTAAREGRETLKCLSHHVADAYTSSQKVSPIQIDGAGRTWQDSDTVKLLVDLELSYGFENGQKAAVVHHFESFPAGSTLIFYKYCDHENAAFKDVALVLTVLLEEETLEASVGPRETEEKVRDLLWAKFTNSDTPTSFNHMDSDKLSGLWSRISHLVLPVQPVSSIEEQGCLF

`CCCC=C(CCC)[C@@H](NS(=O)(=O)c1cccc2cccnc12)c1ccc(-c2ccccc2)cc1`: the composite z-score in [1] is -0.245; in test [2] it was 0.185; in [3], 0.103; in test [4] it was 0.91; in [5] it was 1.66; in test [6], 1.08. For the same compound, the composite z-score is 0.898 in [7]; 1.41 in [9]; -0.0417 in test [10]; 1.55 in test [11]; 3.61 in test [15]; 0.104 in test [17]. The composite z-score in test [18] is 1.07; in [19] it was 1.06; in test [20], 0.06. Moreover, the z-score is 2 (inactive) in test [8]; -0.221 (inactive) in test [12]; 0.114 (inactive) in [13]; 0.638 (inactive) in [14]; -0.701 (inactive) in [16].
`CC(C)CNC(=O)[C@@]1(C)c2ccccc2C(=O)N(Cc2cc(C(F)(F)F)cc(C(F)(F)F)c2)[C@H]1c1ccc(CO)cc1`: the composite z-score in [1] is 0.0317; in test [2] it was 0.0213; in test [3], -0.178; in test [4], -0.278; in test [5], -0.474; in test [6], -0.12. The composite z-score in [7] is 0.492; in test [9], -0.635; in [10] it was 0.0156; in [11], 1.3; in test [15], 1.16; in test [17] it was 0.0481. Also, the composite z-score in test [18] is -0.558; in test [19], -0.966; in test [20], -0.1. In addition, the z-score is -1.43 (inactive) in [8]; -0.721 (inactive) in [12]; 0.4 (inactive) in test [13]; -0.699 (inactive) in [14]; 0.497 (inactive) in [16].
For `COCCOC(=O)N1C(=O)[C@@]2(c3cc(C#CC4=CCCCC4)ccc31)[C@H](C(=O)N1CCCCCCC1)[C@H]1C(=O)O[C@H](c3ccccc3)[C@H](c3ccccc3)N1[C@@H]2c1ccc(OCCO)cc1`, the composite z-score in test [1] amounted to 1.77; in [2] it was 0.399; in test [3], 0.316; in test [4], 0.5; in [5], 0.891; in [6], 0.455. The composite z-score in test [7] is 1.1; in test [9], 1.36; in [10], 0.739; in test [11], 1.22; in [15], 0.973; in test [17], 0.726. Further, the composite z-score in test [18] stood at 1.52; in test [19], 1.06; in test [20] it was 0.265. For the same compound, the z-score is 1.06 (inactive) in test [8]; 0.175 (inactive) in test [12]; -0.534 (inactive) in test [13]; 1.62 (inactive) in [14]; -0.909 (inactive) in test [16].
As for `C=CCC(OC(C)=O)[C@@H]1[C@@H](N(Cc2cccc3ccccc23)C(=O)Cc2ccc(F)cc2)c2cc(OCCCO)ccc2N1C(=O)c1ccc(-c2ccccc2)cc1` (stereo not given in full), the composite z-score is 0.873 in test [1]; -0.302 in [2]; -0.0427 in [3]; -0.387 in [4]; -0.648 in test [5]; -0.61 in [6]. Further, the composite z-score is -0.802 in [7]; 0.392 in test [9]; -0.14 in test [10]; -0.325 in test [11]; 0.451 in [15]; 0.125 in [17]. In addition, the results for the composite z-score in test [18], in [19] and in test [20] were -0.556, -1.37 and 0.0457, respectively. Besides, the z-score in test [8] is -1.83 (inactive); in test [12] it was -0.256 (inactive); in test [13], -0.277 (inactive); in [14], 0.18 (inactive); in [16], 0.125 (inactive).
In the case of `C=C(CCCC)C(=O)CC[C@@H](OC(=O)c1cccnc1)c1ccc(OCCO)cc1`, the composite z-score in [1] was -0.449; in test [2], 0.887; in test [3], -0.0894; in test [4] it was 0.681; in test [5] it was 0.214; in test [6] it was 0.89. The composite z-score in [7] was 1.19; in test [9], 0.204; in test [10] it was -0.0645; in test [11] it was 1.48; in [15] it was 1.18; in test [17] it was -0.113. Moreover, the composite z-score is 1.93 in test [18], 0.952 in test [19] and -0.0828 in test [20]. The z-score was 0.84 (inactive) in [8]; -0.405 (inactive) in test [12]; -2.22 (inactive) in test [13]; -0.861 (inactive) in [14]; -0.288 (inactive) in [16].
